Test [1] can be described thus: qHTS assay to identify small molecule antagonists of the retinoid acid receptor (RAR) signaling pathway - cell viability counter screen (AID 1159551). Further: nearly all actives have a fitted effect of over 35% in size. Summed up:
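Viability of C3RL4 cells is quantified from ATP by luminescence after 6 h treatment at 37 C with compounds and 1 uM retinol.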
A general note: qHTS replaces the single test concentration by a dilution series.

A short description of test [2]: qHTS assay to identify small molecule antagonists of the retinoic acid receptor (RAR) signaling pathway (AID 1159552; further: nearly all actives have a fitted effect of over 50% in size). Summed up:
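C3RL4 RARE-luc cells, overnight plating; retinol 1 uM final added right after compound; 6 hr 37 C; luciferase read at 30 min RT.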

A short description of test [3]: qHTS assay to identify small molecule agonists of the retinoic acid receptor (RAR) signaling pathway (AID 1159553). Further: potency means the concentration at half of the fitted maximal effect. Summed up: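 Compounds dissolved in DMSO were pinned onto C3RL4 cells seeded the previous day, and plates were held 6 hr at 37 C. RARE-driven luciferase output was then read by luminescence.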
Test [4] in a line: qHTS assay to identify small molecule antagonists of the estrogen related receptor (ERR) signaling pathway (AID 1224819; further: potency means the concentration at half of the fitted maximal effect; nearly all actives have a fitted effect of over 50% in size). The procedure, abridged:
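ERR reporter cells were plated at 2,000 cells/well and left 6 h at 37 C/5% CO2 before pin-tool transfer of compounds in DMSO. After 18 h at 37 C, One-Glo was added and luminescence was read 30 min later at room temperature.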

Test [5] in a line: qHTS assay to identify small molecule agonists of the estrogen related receptor (ERR) signaling pathway (AID 1224820). The procedure, abridged: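 After 6 h plating (2,000 cells/well) and 18 h compound treatment at 37 C, ERR cells were lysed with One-Glo and luminescence read after 30 min at room temperature.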
The subject of test [6] is estrogen-related receptor alpha (ERRalpha) with PGC-1alpha coactivator, human. In words: qHTS assay to identify small molecule antagonists of the estrogen related receptor signaling pathway with the pleiotropic PPARgamma coactivator (PGC) (AID 1224821; calls by dose curve;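 further: series mostly up to about 46 µM; lower luminescence signal means antagonism of PGC/ERR signalling; nearly all actives have a fitted effect of over 50% in size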). Summed up: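 Luminescence from One-Glo luciferase reagent (30 min, room temperature) measured after 18 h compound treatment at 37 °C. Cells carry the PGC/ERR reporter and were seeded 6 h prior to dosing.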

Records with an inconclusive call do not appear. Where a call stands in place of a potency, no number is given. The source made the active and inactive calls. Unless noted, the call rests on the fitted dose curve; in most records, active means well fitted curve in the direction sought with a large enough effect in the repeat runs; inconclusive means weak or mixed curves; inactive means no such curve, though single readings can be large; an effect the other way counts as inactive or inconclusive.

In the case of `CC1=C(C)C(=O)C(CCCCC#CCCCC#CCO)=C(C)C1=O`, the result in test [1], in test [2], in test [5] and in test [6] was inactive. For the same molecule, in test [3], the Potency entry is “inactive”. In test [4], the Potency was 12.8 µM (active).
With `O=C1CCCN1CCO`, the molecule was classed as inactive in test [1]. For the same molecule, the Potency entry in test [3] is “inactive”.
For the molecule `CC(C)=CCC[C@H](C)CCO`, the outcome in test [2] was inactive. Further, the Potency entry in test [3] was “inactive”.
As to `Cc1nc2sccn2c(=O)c1CCN1CCC(=C(c2ccc(F)cc2)c2ccc(F)cc2)CC1`, the molecule was classed as inactive in test [1], in test [2] and in test [5]. The Potency entry in test [3] is “inactive”. For the same molecule, the Potency in test [4] is 19.6 µM (active).
For the molecule `CCCCCCC/C=C/C=O`, in test [1], the outcome was inactive. Further, the Potency entry in test [3] is “inactive”.
As to `O=c1c2ccccc2oc2ccccc12`, the outcome in test [1] and in test [2] was inactive. Also, in test [3], the Potency was 27.3 µM (active).
For the molecule `CC(=O)c1ccc(Cl)c(Cl)c1Cl`, the molecule was called inactive in test [1] and in test [2]. In test [3], the Potency result is “inactive”.
Turning to `O=c1[nH][nH]c2ccccc12`, the molecule was classed as inactive in test [1]. The Potency entry in test [3] was “inactive”.
In the case of `O=C(O)c1ccccc1-n1cc(C(=O)O)c(=O)c2cc(Nc3c(F)cc(F)cc3Cl)c(Cl)cc21`, the molecule was called inactive in test [1] and in test [2]. In addition, the Potency result in test [3] was “inactive”.
For `C[C@H](CN1CCCC1)C(=O)c1ccc(C(F)(F)F)cc1`, the outcome in test [1] and in test [2] was inactive. Besides, the Potency entry in test [3] was “inactive”.
For `Oc1ccc(CCNCCCCCCNCCc2ccccc2)cc1O`, the call in test [1] and in test [2] was inactive. The Potency entry in test [3] was “inactive”.
In the case of `c1ccc(CN(Cc2ccccc2)Cc2ccccc2)cc1`, the result in test [1] and in test [2] was inactive. Moreover, the Potency result in test [3] was “inactive”.
Take `CC(C)C[C@H](NC(=O)[C@H](Cc1ccccc1)NC(=O)c1cnccn1)B(O)O`: the outcome in test [1] and in test [2] was inactive. Moreover, the Potency in test [3] is 0.0094 µM (active).
As for `CCOC(C)OCC`, the molecule was classed as inactive in test [1] and in test [2]. Further, the Potency entry in test [3] is “inactive”.
Regarding `CC(C)(O)C(=O)O`, the result in test [1] and in test [2] was inactive. Moreover, the Potency entry in test [3] was “inactive”.
Regarding `CCOCCn1c(N2CCCN(C)CC2)nc2ccccc21`, the call in test [1] and in test [2] was inactive. In addition, in test [3], the Potency result is “inactive”.
Turning to `CCCCCCOC(=O)c1ccccc1`, the result in test [1] and in test [2] was inactive. Moreover, the Potency result in test [3] was “inactive”.
Regarding `CC(C)CC(C)(C)C`, the molecule was classed as inactive in test [1] and in test [2]. In addition, the Potency entry in test [3] is “inactive”.
Take `Cc1c(Cl)cccc1Nc1ccccc1C(=O)O`: the result in test [1] and in test [2] was inactive. Further, the Potency result in test [3] was “inactive”.
With `O=C(O)COCC(=O)O`, the result in test [1] and in test [2] was inactive. Moreover, in test [3], the Potency entry is “inactive”.
